We go through 37 compounds from the supplement of paper PMC10941209.

The assay relates to HFF. Kind of assay: cell viability relative to DMSO control; higher = less cytotoxic. The note with it: 1 µM; 72 h. Here is the method:
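Single-dose cytotoxicity screen of the MMV Pandemic Response Box at 1 uM on human foreskin fibroblasts (HFF), 72 h at 37 C. Viability measured by MTT (OD 550 nm) and normalised to the DMSO control (% survival).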
Regarding `O=[N+]([O-])c1cn2c(n1)OC[C@@H](OCc1ccc(OC(F)(F)F)cc1)C2`, the cell viability stood at 64.4%.

Consider `CC(C)(C)c1cc(CCC(=O)N2CCC2)cc(C(C)(C)C)c1O`, for which the cell viability is 72.6%.

For `CCCC1(C2CC2)c2cc(Cl)ccc2NC(=O)N1C` (configuration not stated), the cell viability came to 62.3%.

`CN1c2ccc(Cl)cc2N(c2ccccc2)C(=O)c2cn(Cc3ccc(CN4CCOCC4)cc3)nc21` showed a cell viability of 68.2%.

`CN(C)CCNC(=O)c1cccc2cccnc12` showed a cell viability of 61.2%.

The compound `O=C(Nc1ccc(-c2ccccc2)cc1)C1=C(O)C(Cc2ccccc2)OC1=O` (configuration not stated) registered a cell viability of 69.3%.

As to `Cc1nc(Nc2ccc(F)cc2)nc(N2CCc3ccccc3C2C)c1C` (configuration not stated), the cell viability is 65.9%.

As to `COc1cc(Cc2cnc(N)nc2N)c2c(c1OC)OC(C1CC1)C=C2` (configuration not stated), the cell viability was found to be 74.3%.

As for `Nc1nc(NC2Cc3ccc(F)cc3C2)nc(N2CCCCC2)n1` (configuration not stated), the cell viability stood at 72.4%.

Regarding `CC(C)(C)NC(=O)[C@@H]1C[C@@H]2CCCC[C@@H]2CN1C[C@@H](O)[C@H](Cc1ccccc1)NC(=O)[C@H](CC(N)=O)NC(=O)c1ccc2ccccc2n1`, the cell viability worked out at 78.9%.

For `CC[C@@]1(O)C(=O)OCc2c1cc1n(c2=O)Cc2cc3c(CN(C)C)c(O)ccc3nc2-1`, the cell viability came to 50.1%.

Consider `CC[N+]1(C/C2=C/CCCCCC2)CCC(NC(=O)C2c3cc(Cl)ccc3Oc3ccc(Cl)cc32)CC1` (configuration not stated), for which the cell viability was found to be 65.6%.

In the case of `O=C(NCCN1CCCCC1)c1cccc(C(F)(F)F)c1`, the cell viability is 70.6%.

As for `Cc1cc(CCOc2c(C)cc(-c3nnn(C)n3)cc2C)on1`, the cell viability came out at 69.2%.

On to `O=S(=O)(Nc1cccc2cccnc12)c1ccccc1`, for which the cell viability came out at 64.1%.

In the case of `CC(C)c1cc2c(cc1S(=O)(=O)O)[C@@]1(C)CCC[C@@](C)(C(=O)O)[C@@H]1CC2`, the cell viability amounted to 64.8%.

As for `CC(=O)O[C@H]1C[C@@]2(C)[C@@H](C[C@@H](O)[C@H]3[C@@]4(C)CC[C@@H](O)[C@@H](C)[C@@H]4CC[C@@]32C)/C1=C(\CCC=C(C)C)C(=O)O`, the cell viability is 63.5%.

`CC(C)Oc1ccc(-c2nc(-c3cccc4c3CC[C@@H]4NCCO)no2)cc1C#N` registered a cell viability of 65.4%.

Compound `CC(C)(C)NC(=O)[C@@H]1CN(Cc2cnc3occc3c2)CCN1C[C@@H](O)C[C@@H](Cc1ccccc1)C(=O)N[C@H]1c2ccccc2C[C@H]1O` gave a cell viability of 72.6%.

Compound `NC[C@H]1OB(O)c2c(OCCCO)cccc21` came in with a cell viability of 69.9%.

In turn, `CC(C)c1ccc(COc2cccc(-c3cc([S+](C)[O-])c(C#N)c(=O)[nH]3)c2)cc1` (configuration not stated) displayed a cell viability of 76.9%.

As for `O=C(NCc1ccccc1Cl)c1cnc2ccccc2n1`, the cell viability came to 71.4%.

`C(=C\c1nc2ccccc2[nH]1)/c1ccc2c(c1)OCO2`: the cell viability stood at 63.4%.

In turn, `C[C@@H](c1nc(-c2ccc(C#N)cc2)cs1)[C@](O)(Cn1cncn1)c1ccc(F)cc1F` showed a cell viability of 62.9%.

`O=[N+]([O-])c1ccc2c(CCc3c[nH]c4ccccc34)c[nH]c2c1`: the cell viability was found to be 61.9%.

`O=C(O)C(Cc1c[nH]c2ccccc12)N1C(=O)c2ccccc2C1=O` (configuration not stated) yielded a cell viability of 68.5%.

Take `O=c1[nH]c(=O)n(Cc2cccc(Oc3ccccc3)c2)cc1Nc1ccccc1`: the cell viability is 63.8%.

Compound `Cc1ncc([N+](=O)[O-])n1CC(O)CN1CCOCC1` (configuration not stated) yielded a cell viability of 61.1%.

`C[C@H]1CC[C@@]2(O)C(C)(C)[C@@H]3CC[C@@]2(C)[C@H]1C3` had a cell viability of 65.2%.

In turn, `O=C(Nc1ccccc1C(=O)O)c1cccc(Oc2ccccc2)c1` had a cell viability of 67.4%.

The compound `C[C@H]1[C@@H](c2cccc(C(F)(F)F)c2)OC(=O)N1C(=O)NCc1cncc2ccccc12` returned a cell viability of 70%.

Regarding `C=CCc1cc(Cc2cnc(N)nc2N)cc(OC)c1O`, the cell viability came out at 72.9%.

For the compound `Cc1c[nH]c(=O)nc1NCc1ccccc1`, the cell viability worked out at 66.7%.

In turn, `N[C@H](CCC(=O)N[C@@H](Cc1c[nH]c2ccccc12)C(=O)O)C(=O)O` returned a cell viability of 61.9%.

`Cc1cc(C2CCCCC2)n(O)c(=O)c1`: the cell viability came to 78.2%.

For `Nc1ccc2oc(=O)ccc2c1I`, the cell viability is 69.6%.

In the case of `NC(=O)c1ccc(I)c([N+](=O)[O-])c1`, the cell viability turned out to be 71.1%.

In general, cell viability refers to a per cent measure of how many cells are alive, often set against a control.
